Counter-ions that a name gives are not always drawn. ± gives the standard error. In all, about 1,300 compounds went through this assay and about 75 (6%) showed an effect of 50% or more. The full list was thinned out, with strong results kept by preference.
Tested on: Trichoderma virens ATCC 9645
Test: growth yield (OD600) relative to untreated control; higher = less growth inhibition
Settings: compound concentration: 100 uM
Procedure, shortened: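 Plates were read for OD600 at 40 h and 72 h after Trichoderma virens ATCC 9645 spores (15,000 spores ml^−1 in potato dextrose broth) were grown at 30 °C with library compounds at 100 μM final, with or without a biocide at 200 ng ml^−1. Growth is stated relative to the control with neither agent, as the mean of duplicate screens.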

Structure (SMILES) | growth yield (40 h) [%] | growth yield (72 h) [%]
N[C@@H](Cc1cc(I)c(Oc2ccc(O)c(I)c2)c(I)c1)C(=O)O [Liothyronine] | 91.3 ± 3.3 | 97.3 ± 1.1
CO[C@@H]1[C@@H](OC(N)=O)[C@@H](O)[C@H](Oc2ccc3c(O)c(NC(=O)c4ccc(O)c(CC=C(C)C)c4)c(=O)oc3c2C)OC1(C)C [Novobiocin sodium salt] | 92 ± 1.8 | 115 ± 4.7
CCCCN(CCCC)CCC(O)c1cc2c(Cl)cc(Cl)cc2c2cc(C(F)(F)F)ccc12 (stereo unspecified) [Halofantrine hydrochloride] | 25.6 ± 6.2 | 95.9
CN(Cc1cc(Br)cc(Br)c1N)C1CCCCC1 [Bromhexine hydrochloride] | 99 ± 1.1 | 98.2 ± 1.9
CCC(=O)OCC(=O)[C@@]1(OC(=O)CC)[C@H](C)C[C@H]2[C@H]3[C@H]([C@@H](O)C[C@@]21C)[C@@]1(C)C=CC(=O)C=C1C[C@H]3Cl [Alclometasone dipropionate] | 101 ± 4 | 97.7 ± 1.7
Cc1c(NC(C)C)c(=O)n(-c2ccccc2)n1C [Isopyrin hydrochloride] | 100.9 ± 0.79 | 96.17 ± 0.52
CO/N=C(\C(=O)N[C@@H]1C(=O)N2C(C(=O)OC(C)OC(C)=O)=C(COC(N)=O)CS[C@H]12)c1ccco1 (stereo partly specified) [Cefuroxime axetil] | 97.05 ± 0.16 | 96.5 ± 1.7
COC(=O)[C@H]1[C@H]2C[C@@H]3c4[nH]c5cc(OC)ccc5c4CCN3C[C@H]2C[C@@H](OC(=O)c2cc(OC)c(OC)c(OC)c2)[C@@H]1OC [Reserpine] | 107 ± 5.4 | 107 ± 2.8
CC(C)(C(=O)c1cccnc1)c1cccnc1 [Metyrapone] | 91 ± 3 | 88.4 ± 2.6
CNC(C)CCC=C(C)C (stereo unspecified) [Isometheptene mucate] | 99.1 ± 3.8 | 96.2 ± 4.3
Clc1ccccc1C(c1ccccc1)(c1ccccc1)n1ccnc1 [Clotrimazole] | 2.38 ± 1.8 | 1.89 ± 1.1
NS(=O)(=O)c1cc2c(cc1C(F)(F)F)NC(Cc1ccccc1)NS2(=O)=O (stereo not drawn) [Bendroflumethiazide] | 106 ± 3.3 | 102 ± 3.4
Clc1ccc(CCC(Cn2ccnc2)Sc2c(Cl)cccc2Cl)cc1 (stereo unspecified) [Butoconazole nitrate] | 3.49 | 2.31
N[C@H]1CONC1=O [(S)-(-)-Cycloserine] | 104 ± 3.3 | 96.8 ± 3
O=C(CCCN1CCC(O)(c2ccc(Br)cc2)CC1)c1ccc(F)cc1 [Bromperidol] | 104.4 ± 0.48 | 105.4 ± 0.1
CC(C)(C)NC[C@H](O)COc1ccccc1C1CCCC1 [Penbutolol sulfate] | 109 ± 6.2 | 110 ± 5.1
Cc1ccc(O)c([C@H](CCN(C(C)C)C(C)C)c2ccccc2)c1 [Tolterodine tartrate] | 96.7 ± 2.7 | 97.95 ± 0.42
CCCCCNC(=N)N/N=C/c1c[nH]c2ccc(OC)cc12 [Tegaserod maleate] | 5.24 ± 0.16 | 3.88 ± 0.52
CC(=O)NCCCS(=O)(=O)O [Acamprosate calcium] | 98.32 ± 0.48 | 95.9 ± 1.7
CC(=C(CCO)SSCC1CCCO1)N(C=O)Cc1cnc(C)nc1N (stereo in doubt) [Fursultiamine Hydrochloride] | 104 ± 5.2 | 101 ± 3.1
CC(C)(C)NC(=O)[C@@H]1C[C@@H]2CCCC[C@@H]2CN1C[C@@H](O)[C@H](Cc1ccccc1)NC(=O)[C@H](CC(N)=O)NC(=O)c1ccc2ccccc2n1 [Saquinavir mesylate] | 110 ± 3.3 | 107 ± 3.1
CC(C)(C)CC(C)(C)c1ccc(OCCOCC[N+](C)(C)Cc2ccccc2)cc1 [Benzethonium chloride] | 1.75 ± 0.16 | 1.78 ± 0.1
O=C(O)[C@H]1/C(=C/CO)O[C@@H]2CC(=O)N21 [Clavulanate potassium salt] | 95.5 ± 2.4 | 87.9 ± 3.4

Structure (SMILES) | growth yield (40 h) [%] | growth yield (72 h) [%]
NS(=O)(=O)Cc1noc2ccccc12 [Zonisamide] | 104.5 ± 0.95 | 98.8 ± 1.9
CCN1CCCC(OC(=O)C(c2ccccc2)c2ccccc2)C1 (stereo not drawn) [Piperidolate hydrochloride] | 106 ± 0.79 | 105 ± 1.8
COc1cccc(N(C)C(=S)Oc2ccc3c(c2)CCCC3)n1 [Liranaftate] | 0 | 0
CNCC[C@@H](Oc1cccc2ccccc12)c1cccs1 [(R)-Duloxetine hydrochloride] | 99.1 ± 2.9 | 107 ± 3.1
COC(=O)C1=C(C)NC(C)=C(C(=O)OCC(C)C)C1c1ccccc1[N+](=O)[O-] (stereo unspecified) [Nisoldipine] | 25.6 ± 0.48 | 23.9 ± 2.3
C[N+](C)(CCOc1ccccc1)Cc1ccccc1.O=C([O-])c1cc2ccccc2cc1O [Bephenium hydroxynaphthoate] | 73.2 ± 1.1 | 79.6 ± 2.2
CN1[C@@H]2CC[C@H]1C[C@@H](OC(=O)c1c[nH]c3ccccc13)C2 [Tropisetron hydrochloride] | 104 ± 10 | 104 ± 8.6
Cc1onc(-c2ccccc2)c1-c1ccc(S(N)(=O)=O)cc1 [Valdecoxib] | 107 ± 11 | 104 ± 8.3
N[C@@H]1CCCCN(c2c(F)cc3c(=O)c(C(=O)O)cn(C4CC4)c3c2Cl)C1 [Besifloxacin hydrochloride] | 93.4 ± 6.3 | 91.6 ± 8.3
Cc1noc(NS(=O)(=O)c2ccc(N)cc2)c1C [Sulfisoxazole] | 87.4 | 96.2 ± 1.8
CN(C)[C@@H]1C(O)=C(C(N)=O)C(=O)[C@@]2(O)C(O)=C3C(=O)c4c(O)ccc(Cl)c4[C@@H](O)[C@H]3C[C@@H]12 [Demeclocycline hydrochloride] | 82.6 ± 3.2 | 85.1 ± 5.6
O=C(NCCN1CCOCC1)c1ccc(Cl)cc1 [Moclobemide] | 102 ± 2.1 | 106 ± 2
CN(C)CCOc1ccc(/C(=C(/CCCl)c2ccccc2)c2ccccc2)cc1 [Toremifene] | 3.81 ± 0.32 | 2.73 ± 0.21
CC(Oc1c(Cl)cccc1Cl)C1=NCCN1 (stereo unspecified) [Lofexidine] | 104 ± 1.3 | 105 ± 1.1
Cc1onc(-c2ccccc2)c1C(=O)N[C@@H]1C(=O)N2[C@@H]1SC(C)(C)[C@@H]2C(=O)O [Oxacillin sodium] | 111 ± 1.6 | 105 ± 1.4
OCCN1CCN(CCCN2c3ccccc3Sc3ccc(C(F)(F)F)cc32)CC1 [Fluphenazine dihydrochloride] | 44 ± 6.2 | 90.3 ± 8.9
CC(C(=O)O)c1cccc(Oc2ccccc2)c1 (stereo unspecified) [Fenoprofen calcium salt dihydrate] | 97.5 ± 10 | 97.7 ± 13
C[C@@H](c1ncncc1F)[C@](O)(Cn1cncn1)c1ccc(F)cc1F [Voriconazole] | 3.02 ± 1.4 | 2.41 ± 0.94
CCOC(=O)O[C@]1(C(=O)COC(=O)CC)CC[C@H]2[C@@H]3CCC4=CC(=O)C=C[C@]4(C)[C@H]3[C@@H](O)C[C@@]21C [Prednicarbate] | 118 ± 3 | 114 ± 2.8
OCC(O)CN1CCN(c2ccccc2)CC1 (racemic) [Dropropizine (R,S)] | 101 ± 1.6 | 101.7 ± 0.63
CN1CCCN=C1/C=C/c1cccc(O)c1 [Oxantel pamoate] | 93.4 ± 0.64 | 99.8 ± 1.1
CN(C)[C@@H]1C(O)=C(C(=O)NCNCCCC[C@H](N)C(=O)O)C(=O)[C@@]2(O)C(O)=C3C(=O)c4c(O)cccc4[C@@](C)(O)[C@H]3C[C@@H]12 [Lymecycline] | 82.1 ± 2.7 | 73.83 ± 0.63
O=C1CN(/N=C/c2ccc(-c3ccc([N+](=O)[O-])cc3)o2)C(=O)N1 [Dantrolene sodium salt] | 93.4 ± 2.2 | 99.7 ± 1.4

Structure (SMILES) | growth yield (40 h) [%] | growth yield (72 h) [%]
OCCOCCN1CCN(C2=Nc3ccccc3Sc3ccccc32)CC1 [Quetiapine hemifumarate] | 108 ± 15 | 106 ± 12
CC(C)NC[C@H](O)COc1ccc(CC(N)=O)cc1 [(S)-(-)-Atenolol] | 100 ± 1.6 | 101 ± 1.5
N=C(N)NCCN1CCCCCCC1 [Guanethidine sulfate] | 99.6 ± 1.1 | 100.79 ± 0.1
CC(C(=O)O)c1ccc(-c2ccccc2)c(F)c1 (stereo unspecified) [Flurbiprofen] | 72.9 ± 3 | 86.5 ± 3.9
O=c1[nH]c(=O)n([C@H]2C[C@H](O)[C@@H](CO)O2)cc1F [Floxuridine] | 11.1 ± 3.8 | 46.3 ± 9.3
CC1(C)[C@@H](OC(=O)CCC(=O)O)CC[C@]2(C)[C@H]3C(=O)C=C4[C@@H]5C[C@@](C)(C(=O)O)CC[C@]5(C)CC[C@@]4(C)[C@]3(C)CC[C@@H]12 [Carbenoxolone disodium salt] | 95 ± 4.1 | 94.6 ± 2.1
CN(C)CCCSC(=N)N [Dimaprit dihydrochloride] | 102 ± 3.3 | 99.5 ± 3.2
CO/N=C(\C(=O)N[C@@H]1C(=O)N2C(C(=O)O)=C(COC(N)=O)CS[C@H]12)c1ccco1 [Cefuroxime sodium salt] | 96.9 ± 2.9 | 89.9 ± 1.1
O=C(O)c1cn(-c2ccc(F)cc2)c2cc(N3CCNCC3)c(F)cc2c1=O [Sarafloxacin] | 101 ± 4.1 | 97 ± 2.4
C[C@@H]1C[C@H]2[C@@H]3C[C@H](F)C4=CC(=O)C=C[C@]4(C)[C@@]3(Cl)[C@@H](O)C[C@]2(C)[C@H]1C(=O)COC(=O)C(C)(C)C [Clocortolone pivalate] | 107 ± 4 | 100 ± 5.7
N#Cc1ccc(C(c2ccc(C#N)cc2)n2cncn2)cc1 [Letrozole] | 103 ± 1.1 | 101.5 ± 0.42
COc1ccc2[nH]c([S+]([O-])Cc3ncc(C)c(OC)c3C)nc2n1 (stereo unspecified) [Tenatoprazole] | 98.8 ± 4.8 | 102 ± 1.6
C[C@@H]1C[C@H]2[C@@H]3C[C@H](F)C4=CC(=O)C=C[C@]4(C)[C@@]3(F)[C@@H](O)C[C@]2(C)[C@@]1(O)C(=O)COC(=O)C(C)(C)C [Flumethasone pivalate] | 106 ± 7.2 | 104 ± 5.3
CN1CCN(C2=Nc3cc(Cl)ccc3Nc3ccccc32)CC1 [Clozapine] | 102 ± 2.4 | 104.77 ± 0.1
CC(C)c1c(C(=O)Nc2ccccc2)c(-c2ccccc2)c(-c2ccc(F)cc2)n1CC[C@@H](O)C[C@@H](O)CC(=O)O [Atorvastatin] | 106 | 85.1 ± 10
CCOC(=O)[C@H](CCc1ccccc1)N[C@H]1CCc2ccccc2N(CC(=O)O)C1=O [Benazepril hydrochloride] | 104 ± 3.5 | 105 ± 2.1
Cc1cccc(C)c1NC(=O)CN1CCN(CCCC(c2ccc(F)cc2)c2ccc(F)cc2)CC1 [Lidoflazine] | 95.6 ± 1.3 | 114 ± 3
CC(N/C(=N\C#N)Nc1ccncc1)C(C)(C)C (stereo unspecified) [Pinacidil] | 100 ± 2.2 | 103 ± 0.21
CC(C(=O)O)c1ccc2c(c1)[nH]c1ccc(Cl)cc12 (stereo unspecified) [Carprofen] | 40.7 ± 15 | 88.9 ± 8
N=C(N)N1CCc2ccccc2C1 [Debrisoquin sulfate] | 97.5 ± 1.3 | 101.8 ± 0.52
C/C(=C\C(=O)OCCCCCCCCC(=O)O)C[C@@H]1OC[C@H](C[C@@H]2O[C@H]2[C@@H](C)[C@H](C)O)[C@@H](O)[C@H]1O [Mupirocin] | 6.04 ± 2.9 | 39.5 ± 8.5
CCCCOC(=O)c1ccc(O)cc1 [Butylparaben] | 46.4 ± 2.2 | 49.5 ± 0.84

Reference: the supplement of paper PMC8007513
